Results published in PubChem BioAssay (NCI).
This is part of a sample that, as a whole, favours compounds with a hit. Of some 83,000 tested, about 20% had one in any assay.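 Interpretation: 100, growth as untreated; towards 0, rising growth inhibition; 0, no net growth; 0 to -100, cell death. Compounds scoring below 10 were considered active.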 Calls of active or inactive are those of the source.

Legend:
Experiment in all cases: NCI-60 one-dose screen, 48 h (100 = growth as untreated, 0 = no growth, -100 = all killed)
Details in all cases: 10 µM unless noted
[1] = test system: HCT-15 colon
[2] = test system: HT29 colon
[3] = test system: SNB-75 CNS
[4] = test system: SNB-19 CNS
[5] = test system: U251 CNS
[6] = test system: PC-3 prostate
[7] = test system: SK-MEL-5 melanoma
[8] = test system: UACC-62 melanoma
[9] = test system: LOX IMVI melanoma
[10] = test system: SK-MEL-28 melanoma

Measured: growth

COc1ccc(F)cc1/C=C/C(=O)/C=C(/C=C/c1cc(F)ccc1OC)OB(F)F
active: [1] 9.21% | [9] 3.94%
inactive: [2] 18% | [3] 83.7% | [4] 72.4% | [5] 14% | [6] 29% | [7] 53.6% | [8] 14.8% | [10] 48.1%

CCC(=O)Oc1ccc(-c2ccccc2)cc1Br
inactive: [1] 105% | [2] 101% | [3] 95.1% | [4] 112% | [5] 103% | [6] 95.4% | [7] 98.3% | [8] 109% | [9] 107% | [10] 110%

Cn1ccnc1C(=O)/C=C/c1ccc(C(=O)Nc2ccccc2O)cc1
active: [1] 7.09% | [5] 5.29% | [9] -18%
inactive: [2] 24.7% | [3] 46.2% | [4] 14.3% | [6] 23.5% | [7] 89.3% | [8] 50.6% | [10] 73.4%

Cn1cc(C(=O)c2nc(-c3c[nH]c4ccccc34)no2)c2cc(F)ccc21
inactive: [1] 33.2% | [3] 27.4% | [4] 38.8% | [5] 28.5% | [6] 41.9% | [7] 25.3% | [8] 31.7% | [9] 39.5% | [10] 64.6%
active: [2] 8.8%

C/C(=N\O)c1ccc(Cl)cc1
inactive: [1] 112% | [2] 108% | [3] 89.6% | [4] 104% | [5] 103% | [6] 86.3% | [7] 108% | [8] 95% | [9] 105% | [10] 122%

Cc1cc(N2CCCCC2)cc(C)c1-c1csc(NC(=O)c2ccncc2)n1
inactive: [1] 80.5% | [2] 69% | [3] 55.7% | [4] 59.8% | [5] 63% | [6] 48.1% | [8] 45.1% | [9] 47.1% | [10] 64.9%
active: [7] -8.97%

Cc1ccc2c(n1)C(=O)C(Br)=C(CC(C)C)C2=O
inactive: [1] 104% | [2] 108% | [3] 97.3% | [4] 101% | [5] 97.8% | [6] 97.5% | [7] 98.1% | [8] 93.9% | [9] 98.1% | [10] 105%

COCCOc1cc2ncnc(N3CCN(c4ncc(S(=O)(=O)N5CCCCC5)cn4)CC3)c2cc1OCCOC
inactive: [1] 89.9% | [2] 109% | [3] 110% | [4] 96.2% | [5] 97.7% | [6] 88.7% | [7] 102% | [8] 95.3% | [9] 87.4% | [10] 112%

CN(c1cc2ncc(=O)[nH]c2cc1NC(N)=NCc1ccc(Cl)cc1)C1CCCCC1
active: [5] -4.07% | [9] -45.6%
inactive: [1] 99.9% | [2] 22.7% | [3] 58.2% | [4] 63.5% | [6] 64.3% | [7] 71.5% | [8] 72.3% | [10] 52.8%

O=C(OC(CO)C(=O)NC12CC3CC(CC(C3)C1)C2)c1ccc(Cl)cc1 (configuration not stated)
inactive: [1] 99.4% | [2] 100% | [3] 102% | [4] 98.8% | [5] 96.7% | [6] 98.6% | [7] 98.3% | [8] 96.6% | [9] 101% | [10] 108%

N#Cc1c(-c2ccccc2)cc(-c2ccc(Nc3nc(Nc4ccc(Cl)cc4)nc(Nc4ccc(Cl)cc4)n3)cc2)nc1N
inactive: [3] 66% | [4] 100% | [6] 20.7%
active: [1] -38.3% | [2] 9.85% | [5] -35.4% | [7] -13.8% | [9] -88.7% | [10] -80.9%

O=C(CSc1nc2ccc([N+](=O)[O-])cc2[nH]1)Nc1ccc([N+](=O)[O-])cc1
active: [7] -12.7% | [8] 2.77%
inactive: [1] 22.9% | [2] 13.1% | [3] 29.7% | [4] 12.4% | [5] 13.7% | [6] 12.7% | [9] 23.5% | [10] 30.7%

Cc1nc2sc(C(=O)Nc3cccc4ccccc34)c(N)c2cc1C(O)c1ccccc1 (configuration not stated)
inactive: [1] 13.1% | [2] 10.5% | [3] 68.8% | [4] 26.2% | [6] 14.8% | [9] 21.4%
active: [5] 1.5% | [7] -53.1%
